Rows were chosen to be rich in hits. Some 11% of all compounds tested hit in one or more screens of this group.
HP1b chromo inh = HP1-beta chromodomain-methylated histone interaction inhibition; Potency, µM (highest dose often 114 µM), inactives show at the top dose activity change, negative = inhibition, hits mostly inhibitors; P83916; 390,000 compounds, 0.56% hits; AlphaScreen HP1-beta / biotin-H3K9me3 peptide binding; also: nearly all actives have a fitted effect of over 70% in size
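AlphaScreen: HP1-beta (50 nM) preformed 30 min with biotin-H3(1-18)K9me3 peptide (50 nM) in PBS pH 7.4, 0.01% Tween-20. Compound added for 30 min at RT, then streptavidin donor/nickel chelate acceptor beads (10 ug/mL) for 30 min.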
G9a inh = blocks human histone lysine methyltransferase G9a; Potency, µM (titrated, usually from 102 µM), without a hit: top-dose activity, negative = inhibition, most hits filed as inhibitors; G9a H3K9 monomethylation, AlphaScreen, 2 h; Q96KQ7; 350,000 compounds, 8.8% hits; also: % is scaled to controls: 0 for no effect and ±100 for the full control effect; nearly all actives have a fitted effect of over 75% in size
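G9a (20 nM) was preincubated 15 min with compound, then reacted 2 h at room temperature with 500 nM biotin-H3K9 peptide and 20 µM SAM. Monomethyl-H3K9 detected by AlphaScreen using anti-H3K9me1 antibody.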
BAZ2B block = blocks human BAZ2B. Q9UIF8. AlphaScreen BAZ2B-H3K14Ac peptide displacement. Potency, µM (highest dose often 114 µM), without a hit: at the top dose activity change, negative = inhibition, actives largely listed as inhibitors. 360,000 compounds, 4.4% hits. AID 504333; also: % is scaled to controls: 0 for no effect and ±100 for the full control effect; nearly all actives have a fitted effect of over 60% in size
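Protein-peptide AlphaScreen: BAZ2B 50 nM, b-H3K14Ac 50 nM, 1x PBS pH 7.4 + 0.01% Tween-20. Preincubation 30 min RT; cpd 30 min RT (top 110 uM); beads 20 min RT, light-protected.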
JMJD2A Tudor = JMJD2A Tudor domain (human) inhibition; O75164; AlphaScreen JMJD2A-Tudor / H3K4me3 peptide binding; Potency, µM (highest dose often 114 µM), for inactives: at the top dose activity change, negative = inhibition, hits mostly inhibitors; 390,000 compounds, 4.4% hits; also: % is scaled to controls: 0 for no effect and ±100 for the full control effect; nearly all actives have a fitted effect of over 50% in size
L3MBTL1 block = inhibitors of human L3MBTL1; Potency, µM (highest dose often 57.1 µM), for the others: at the top dose activity, negative = inhibition, most hits filed as inhibitors; AlphaScreen L3MBTL1–H3K9me1 peptide binding; 230,000 compounds, 0.66% hits; Q9Y468; also: % is scaled to controls: 0 for no effect and ±100 for the full control effect; nearly all actives have a fitted effect of over 60% in size
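L3MBTL1 (50 nM) pre-complexed 30 min with biotinylated H3(1-15)K9me1 peptide (75 nM), then compounds added for 30 min at room temperature; AlphaScreen streptavidin donor/nickel chelate acceptor beads (10 ug/mL final) read after 30 min dark incubation.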
* = called active by the depositor; u = inconclusive; x = no result shown; [ ] = dose if it differs, or a comment. Calls follow the shape of the dose curve; as a rule, active = well fitted inhibition curve with a large enough effect; inconclusive = small, poorly fitted or top-dose-only effect; inactive = no such curve, though single readings can be large or run the other way. Potency is read from the fitted curve at half-maximal effect.

SMILES	HP1b chromo inh	G9a inh	BAZ2B block	JMJD2A Tudor	L3MBTL1 block
Nc1nc(SCC(=O)O)c2[nH]cnc2n1	9%[57 µM]	x	x	-4%[57.1 µM]	x
O=C(c1ccc(Sc2cccc(Cl)c2)c([N+](=O)[O-])c1)N1CCN(c2ccccn2)CC1	u	16µM*	u	u	x
CC(=O)c1cc(-c2ccccc2)n(CC(=O)NC2CCCC2)c1C	27%	-7%[59 µM]	u	-8%	11%
COc1ccccc1NC(=O)Nc1nn(C)c2cccc(N(C)C)c12	u	14µM*	u	u	x
O=C(O)/C=C/C(=O)NCc1ccccn1	37%	45µM*	u	6%	x
Cc1ccc(NS(=O)(=O)c2cccs2)nc1	32%	99%	6%	-12%	x
COc1ccc2noc3c2c1C(=O)c1ccccc1-3	-14%	x	x	u	x
CC(=O)NS(=O)(=O)c1ccc(NC(=O)/C=C/c2ccc(C)o2)cc1	u	22µM*	-20%	35µM*	u
COCCOCC(O)CN1CCN(c2ccc(C)cc2)CC1 (centres undefined)	-38%	4.5µM*	x	u	-7%
COc1cc(C(=S)N2CCOCC2)ccc1OS(=O)(=O)c1ccc(Cl)cc1	32%	35µM*	-22%	-14%	-5%
Cc1ccn2c(NCc3ccccc3)c(-c3cccs3)nc2c1	-2%	-47%	u	u	-9%
C=Cc1cc(F)c(S(=O)(=O)N2CCN(S(=O)(=O)c3ccc4c(c3)OCCO4)CC2)cc1F	x	x	x	-8%	x
COc1cc(C2SCCS2)cc(Br)c1Oc1ncccc1[N+](=O)[O-]	u	10µM*	u	u	-2%
Cc1n[nH]c(=S)n1/N=C/c1ccccc1OCc1ccc(Cl)cc1	20%	u	8%	50µM*	4%
COc1ccc(S(=O)(=O)N2CCN(c3nc(-c4cccs4)nc4ccccc34)CC2)cc1OC	24%	x	x	-17%	x
COc1cc(O)c(C(CC(=O)N2CCN(c3ccccc3)CC2)c2ccc(N(C)C)cc2)c(OC)c1 (centres undefined)	u	u	25µM*	28µM*	x
Cc1cc(NS(=O)(=O)c2ccc(Nc3nc(-c4ccc(C)c(C)c4)cs3)cc2)no1	-37%	u	u	56µM*	-12%
O=C(NNc1ccnc2cc(Cl)ccc12)C1CCCCC1	4%	6%	-15%	-10%	11%
Cc1cc2ccccc2n2c(SCC(=O)Nc3ccc(S(=O)(=O)N4CCC(C)CC4)cc3)nnc12	19%	13%[59 µM]	-9%	-15%	2%
CCc1nnc(N/N=C/c2ccc(N3CCC(C)CC3)c([N+](=O)[O-])c2)n1N	-5%	50µM*	u	u	-5%
Cc1ccc(N(CC(=O)N2CCN(c3cccc(C)c3C)CC2)S(=O)(=O)c2c(C)nn(C)c2C)cc1	5%	u	x	u	x
COc1cc(OC)c(OC)cc1CN1CCSCC1	u	u	79µM*	3.2µM*	-4%
C[C@@H](CN(C)C)CN1c2ccccc2CCc2ccccc21	x	11%[21.5 µM]	x	x	x
Cc1ccc(OCCC(=O)OCC(=O)c2ccc3c(c2)NC(=O)CO3)cc1	51%	-17%[59 µM]	13%	-4%	1%
Cc1ccc(-c2ccc(=O)n(CC(=O)Nc3ccc(C)cc3Cl)n2)cc1	47%	3%[59 µM]	-3%	-13%	x
SMILES	HP1b chromo inh	G9a inh	BAZ2B block	JMJD2A Tudor	L3MBTL1 block
CCCc1cnc2c(c1SCC(=O)NCc1ccc(C)cc1)c(=O)n(C)c(=O)n2C	1%	10µM*	-23%	-14%	x
O=C(c1ccc2c(c1)OCCO2)N(Cc1cccnc1)c1nc2c(F)cccc2s1	16%[57 µM]	-35%[59 µM]	-23%	-30%	x
COc1ccc(N2CCN(C(=O)c3cc(=O)c4cc(C)c(C)cc4o3)CC2)cc1	6%	6%	-9%	56µM*	x
O=C(c1ccco1)N1CCc2[nH]nc(-c3ccccc3)c2C1	42%	79µM*	-33%	-15%	x
O=C(O)c1ccc(N2C(=O)CC(N3CCN(c4cccc(C(F)(F)F)c4)CC3)C2=O)cc1 (centres undefined)	91%	40µM*	7%	-5%	-2%
Cc1nc(NC(=O)CN2CCCCC2)sc1C(=O)N(C)C	8%	79µM*	-27%	-32%	-1%
CCOc1cc(/C=N/NC(=O)CN2CCCCC2)ccc1OCc1ccc(Cl)cc1	11%	-4%[59 µM]	50µM*	u	-9%
O=C(Cn1ccc2cc(S(=O)(=O)N3CCCCC3)ccc21)NCCc1ccccc1Cl	15%	7%[59 µM]	-20%	-23%	x
COc1ccc(-c2ccc(N(C)C)cc2)cc1C1C2C=CCC(C)C2C(=O)N1Cc1ccccc1 (centres undefined)	-24%	x	x	7.1µM*	x
COc1cc(CN2CCCN(C)CC2)cc([N+](=O)[O-])c1O	u	x	u	0.89µM*	-4%
COc1cc(C2C(C(=O)c3cc4ccccc4o3)=C(O)C(=O)N2c2cc(C)on2)cc(OC)c1OC (centres undefined)	29%	45µM*	-28%[57.1 µM]	-17%	x
CC(=O)COC(=O)C1CCN(S(=O)(=O)c2cc([N+](=O)[O-])ccc2Cl)CC1	17%	u	50µM*	56µM*	28µM*
CC(Nc1ccc2c(c1)OCCO2)C(=O)N1c2ccccc2CC1C (centres undefined)	-13%	u	40µM*	u	x
O=c1nc(N2CCCCC2)nc(Nc2ccccc2)[nH]1	30%	u	5%	-23%	x
COc1ccc(NC(=O)CSc2nc(O)c(C/C=C/c3ccccc3)c(=O)[nH]2)cc1	16%	u	-16%	-20%	x
COc1ccc(/C=C2/SC(=S)N(CCCC(=O)N3CCN(C)CC3)C2=O)cc1	u	u	32µM*	u	x
OC(Cn1cnnc1)c1ccccc1 (centres undefined)	22µM*	35µM*	25µM*	6.3µM*	x
CCn1nc(NC(=O)c2ccco2)c2cc3ccccc3nc21	85%	7.9µM*	7%	25%	22%
CCN(CC)CC#CCOC(=O)[C@@](O)(c1ccccc1)C1CCCCC1	x	-32%[12.7 µM]	x	x	x
Oc1ccc2ccccc2c1CN1CCN(c2ccccc2)CC1	20%	u	-13%	-30%	x
Cc1cc(Cl)cc(C)c1OCCCCN1CCOCC1	39%	u	10%	-15%	7%
Cc1cc(=O)n(CC(=O)N2CCN(c3ccc(F)cc3)CC2)c2c1c(C)nn2C	13%	1%[59 µM]	u	-20%	x
Cc1ccccc1-c1nnc(CN2CCN(C(=O)c3ccco3)CC2)o1	48%	u	5%	-11%	x
COCCn1c(SCC(=O)NC2CCCCC2)nc2c(c1=O)SCC2	19%	8%	-22%	-19%	x
COc1cc(/C=N/n2c(COc3ccccc3)n[nH]c2=S)cc(Br)c1O	-19%	1.3µM*	-29%	13µM*	x

Assay outcomes deposited in PubChem by National Center for Advancing Translational Sciences (NCATS).
